Targets with a hit are over-represented here; the source holds about 7,900 in all. About 0.6% of all pairs of compound and target were hits. Unmarked numbers belong to inactive results.
Tests used:
Assay in all cases: log2 fold change, soluble protein after heating vs DMSO (PISA); higher = thermal stabilisation; K562 cells, 10 uM, 30 min; active = over 0.2 and 3.5 SD of the protein, either way, in both replicates (recomputed)
[1] = compound: COC1=CC=C(C=C1)CN2C=CC3=C2C=C(C=C3)C(=O)NO
How it was run: (§1)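 Quantification of soluble protein used TMTpro 16plex LC-MS/MS, with channel sums equalised. Samples were the supernatant after 21,000xg for 90 min of pooled aliquots from K562 cells (2×10^6 cells/mL) treated with 10 μM compound for 30 min, heated for 3 min over 48°C-58°C, and extracted in PBS with 0.5% NP-40 at 4°C. Values, from duplicates, describe thermal stability against control samples on a log2 fold-change scale.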

filanesib = compound: CON(C)C(=O)N1N=C(c2cc(F)ccc2F)S[C@@]1(CCCN)c1ccccc1 [filanesib]
How it was run: as §1

zotarolimus = compound: CO[C@H]1C[C@@H]2CC[C@@H](C)[C@@](O)(O2)C(=O)C(=O)N2CCCC[C@H]2C(=O)O[C@H]([C@H](C)C[C@@H]2CC[C@H](n3cnnn3)[C@H](OC)C2)CC(=O)[C@H](C)/C=C(\C)[C@@H](O)[C@@H](OC)C(=O)[C@H](C)C[C@H](C)/C=C/C=C/C=C/1C [zotarolimus]
How it was run: as §1

idasanutlin = compound: COc1cc(C(=O)O)ccc1NC(=O)[C@@H]1N[C@@H](CC(C)(C)C)[C@](C#N)(c2ccc(Cl)cc2F)[C@H]1c1cccc(Cl)c1F [idasanutlin]
How it was run: as §1

alisertib = compound: COc1cc(Nc2ncc3c(n2)-c2ccc(Cl)cc2C(c2c(F)cccc2OC)=NC3)ccc1C(=O)O [alisertib]
How it was run: as §1

[2] = compound: COc1cc2nc(-c3cc(F)ccc3O)nc(N[C@@H]3CNC[C@H]3C(C)(C)O)c2cc1OC
How it was run: as §1

gefitinib = compound: COc1cc2ncnc(Nc3ccc(F)c(Cl)c3)c2cc1OCCCN1CCOCC1 [gefitinib]
How it was run: as §1

[3] = compound: COc1cccc2cc(-c3nc([C@H]4CC[C@H](C(=O)O)CC4)n4ncnc(N)c34)[nH]c12
How it was run: as §1

lapatinib = compound: CS(=O)(=O)CCNCc1ccc(-c2ccc3ncnc(Nc4ccc(OCc5cccc(F)c5)c(Cl)c4)c3c2)o1 [lapatinib]
How it was run: as §1

pictilisib = compound: CS(=O)(=O)N1CCN(Cc2cc3nc(-c4cccc5[nH]ncc45)nc(N4CCOCC4)c3s2)CC1 [pictilisib]
How it was run: as §1

[4] = compound: CS(=O)(=O)c1ccc(-c2cnc(N)c(C(=O)Nc3ccccc3)n2)cc1
How it was run: as §1

crizotinib = compound: C[C@@H](Oc1cc(-c2cnn(C3CCNCC3)c2)cnc1N)c1c(Cl)ccc(F)c1Cl [crizotinib]
How it was run: as §1

[5] = compound: C[C@@H]1COCCN1C2=NC(=NC(=C2)C3(CC3)S(=O)(=O)C)C4=C5C=CNC5=CC=C4
How it was run: as §1

[6] = compound: C[C@H](C1=CC=C(C=C1)C(=O)NC2=C3C=CNC3=NC=C2)N
How it was run: as §1

duvelisib = compound: C[C@H](Nc1ncnc2nc[nH]c12)c1cc2cccc(Cl)c2c(=O)n1-c1ccccc1 [duvelisib]
How it was run: as §1

gandotinib = compound: Cc1cc(Nc2cc(CN3CCOCC3)c3nc(C)c(Cc4ccc(Cl)cc4F)n3n2)n[nH]1 [gandotinib]
How it was run: as §1

[7] = compound: Cc1cc(SCc2sc(-c3ccc(C(F)(F)F)cc3)nc2C)ccc1OCC(=O)O
How it was run: as §1

doramapimod = compound: Cc1ccc(-n2nc(C(C)(C)C)cc2NC(=O)Nc2ccc(OCCN3CCOCC3)c3ccccc23)cc1 [doramapimod]
How it was run: as §1

ispinesib = compound: Cc1ccc(C(=O)N(CCCN)[C@@H](c2nc3cc(Cl)ccc3c(=O)n2Cc2ccccc2)C(C)C)cc1 [ispinesib]
How it was run: as §1

tozasertib = compound: Cc1cc(Nc2cc(N3CCN(C)CC3)nc(Sc3ccc(NC(=O)C4CC4)cc3)n2)n[nH]1 [tozasertib]
How it was run: as §1

UniProt Q9BSF4, sequence (Q9BSF4 whole entry, looked up): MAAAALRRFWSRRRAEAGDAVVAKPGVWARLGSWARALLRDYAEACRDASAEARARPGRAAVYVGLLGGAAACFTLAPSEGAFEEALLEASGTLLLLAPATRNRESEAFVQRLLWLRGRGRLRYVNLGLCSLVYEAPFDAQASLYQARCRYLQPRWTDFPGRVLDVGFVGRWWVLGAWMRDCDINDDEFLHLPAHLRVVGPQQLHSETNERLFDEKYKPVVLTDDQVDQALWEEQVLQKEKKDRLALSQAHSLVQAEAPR
UniProt Q9NXE4, sequence (Q9NXE4 whole entry, looked up): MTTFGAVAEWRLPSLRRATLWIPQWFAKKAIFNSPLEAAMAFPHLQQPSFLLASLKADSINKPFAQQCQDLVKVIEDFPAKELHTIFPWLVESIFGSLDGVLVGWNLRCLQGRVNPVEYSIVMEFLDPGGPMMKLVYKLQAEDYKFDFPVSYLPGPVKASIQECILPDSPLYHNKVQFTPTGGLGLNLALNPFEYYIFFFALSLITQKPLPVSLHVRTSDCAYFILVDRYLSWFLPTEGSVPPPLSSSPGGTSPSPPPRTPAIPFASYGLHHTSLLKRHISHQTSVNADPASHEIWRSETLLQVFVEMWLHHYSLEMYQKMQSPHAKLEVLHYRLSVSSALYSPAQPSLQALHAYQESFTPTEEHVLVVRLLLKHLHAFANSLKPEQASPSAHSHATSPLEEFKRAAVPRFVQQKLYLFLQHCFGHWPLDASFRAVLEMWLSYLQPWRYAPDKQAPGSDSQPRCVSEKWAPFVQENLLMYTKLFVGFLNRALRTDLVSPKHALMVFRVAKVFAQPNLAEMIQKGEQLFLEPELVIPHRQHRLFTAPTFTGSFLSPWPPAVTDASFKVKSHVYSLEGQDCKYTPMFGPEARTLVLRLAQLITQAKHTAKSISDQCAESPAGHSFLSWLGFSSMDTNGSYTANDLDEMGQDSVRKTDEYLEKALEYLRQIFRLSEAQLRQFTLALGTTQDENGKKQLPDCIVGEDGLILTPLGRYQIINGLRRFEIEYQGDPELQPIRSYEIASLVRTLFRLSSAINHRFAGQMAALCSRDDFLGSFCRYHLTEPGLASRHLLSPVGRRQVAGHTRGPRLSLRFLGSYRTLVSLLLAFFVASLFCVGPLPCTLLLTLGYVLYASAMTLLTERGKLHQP
UniProt Q9UP52, sequence (Q9UP52 whole entry, looked up): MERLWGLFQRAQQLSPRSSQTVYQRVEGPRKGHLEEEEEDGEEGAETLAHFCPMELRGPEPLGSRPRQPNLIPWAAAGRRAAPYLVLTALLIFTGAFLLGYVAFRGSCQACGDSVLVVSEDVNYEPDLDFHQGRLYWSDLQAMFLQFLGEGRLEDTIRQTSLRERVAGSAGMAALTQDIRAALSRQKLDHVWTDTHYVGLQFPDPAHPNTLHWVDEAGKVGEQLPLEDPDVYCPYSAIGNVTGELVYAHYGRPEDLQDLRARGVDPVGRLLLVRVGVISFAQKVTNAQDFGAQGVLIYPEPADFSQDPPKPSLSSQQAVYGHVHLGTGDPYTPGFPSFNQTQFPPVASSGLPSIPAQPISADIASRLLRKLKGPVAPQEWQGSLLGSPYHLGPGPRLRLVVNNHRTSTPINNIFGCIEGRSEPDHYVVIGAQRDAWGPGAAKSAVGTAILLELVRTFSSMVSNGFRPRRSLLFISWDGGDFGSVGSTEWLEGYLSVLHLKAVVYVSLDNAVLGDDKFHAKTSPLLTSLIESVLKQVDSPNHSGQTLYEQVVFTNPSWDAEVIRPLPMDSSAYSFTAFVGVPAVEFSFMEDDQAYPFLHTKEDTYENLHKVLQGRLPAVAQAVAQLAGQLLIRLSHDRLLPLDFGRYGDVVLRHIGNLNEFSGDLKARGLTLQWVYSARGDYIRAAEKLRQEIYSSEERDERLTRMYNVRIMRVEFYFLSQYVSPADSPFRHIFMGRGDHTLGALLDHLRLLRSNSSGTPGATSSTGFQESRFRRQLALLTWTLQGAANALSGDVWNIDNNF
UniProt Q9UHD2, sequence (Q9UHD2 whole entry, looked up): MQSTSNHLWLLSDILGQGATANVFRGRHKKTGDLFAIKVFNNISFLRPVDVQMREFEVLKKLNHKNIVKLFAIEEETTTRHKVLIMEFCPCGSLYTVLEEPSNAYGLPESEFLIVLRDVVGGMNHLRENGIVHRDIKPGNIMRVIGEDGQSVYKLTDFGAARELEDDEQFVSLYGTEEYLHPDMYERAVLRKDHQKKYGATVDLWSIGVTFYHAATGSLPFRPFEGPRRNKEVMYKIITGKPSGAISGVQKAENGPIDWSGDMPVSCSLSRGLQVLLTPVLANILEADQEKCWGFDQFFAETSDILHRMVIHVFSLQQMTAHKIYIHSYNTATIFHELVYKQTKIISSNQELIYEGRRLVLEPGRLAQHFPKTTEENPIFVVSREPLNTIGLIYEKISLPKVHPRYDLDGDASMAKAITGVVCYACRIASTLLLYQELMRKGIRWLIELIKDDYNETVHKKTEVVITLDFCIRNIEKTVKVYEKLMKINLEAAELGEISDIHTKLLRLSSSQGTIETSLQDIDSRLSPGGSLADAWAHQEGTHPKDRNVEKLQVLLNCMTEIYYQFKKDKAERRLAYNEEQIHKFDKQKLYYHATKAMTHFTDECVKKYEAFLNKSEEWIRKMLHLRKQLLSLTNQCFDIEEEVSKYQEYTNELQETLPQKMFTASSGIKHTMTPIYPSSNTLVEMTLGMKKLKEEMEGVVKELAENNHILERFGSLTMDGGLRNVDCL
UniProt Q56A73, sequence (Q56A73 whole entry, looked up): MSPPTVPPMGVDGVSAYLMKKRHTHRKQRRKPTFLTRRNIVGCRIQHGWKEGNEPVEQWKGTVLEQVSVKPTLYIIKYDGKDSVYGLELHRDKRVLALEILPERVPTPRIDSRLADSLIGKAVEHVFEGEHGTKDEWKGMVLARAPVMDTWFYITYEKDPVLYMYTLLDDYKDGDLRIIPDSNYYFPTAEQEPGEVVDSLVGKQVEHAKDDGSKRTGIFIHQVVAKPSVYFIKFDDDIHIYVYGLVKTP
UniProt P51532, sequence (P51532 whole entry, looked up): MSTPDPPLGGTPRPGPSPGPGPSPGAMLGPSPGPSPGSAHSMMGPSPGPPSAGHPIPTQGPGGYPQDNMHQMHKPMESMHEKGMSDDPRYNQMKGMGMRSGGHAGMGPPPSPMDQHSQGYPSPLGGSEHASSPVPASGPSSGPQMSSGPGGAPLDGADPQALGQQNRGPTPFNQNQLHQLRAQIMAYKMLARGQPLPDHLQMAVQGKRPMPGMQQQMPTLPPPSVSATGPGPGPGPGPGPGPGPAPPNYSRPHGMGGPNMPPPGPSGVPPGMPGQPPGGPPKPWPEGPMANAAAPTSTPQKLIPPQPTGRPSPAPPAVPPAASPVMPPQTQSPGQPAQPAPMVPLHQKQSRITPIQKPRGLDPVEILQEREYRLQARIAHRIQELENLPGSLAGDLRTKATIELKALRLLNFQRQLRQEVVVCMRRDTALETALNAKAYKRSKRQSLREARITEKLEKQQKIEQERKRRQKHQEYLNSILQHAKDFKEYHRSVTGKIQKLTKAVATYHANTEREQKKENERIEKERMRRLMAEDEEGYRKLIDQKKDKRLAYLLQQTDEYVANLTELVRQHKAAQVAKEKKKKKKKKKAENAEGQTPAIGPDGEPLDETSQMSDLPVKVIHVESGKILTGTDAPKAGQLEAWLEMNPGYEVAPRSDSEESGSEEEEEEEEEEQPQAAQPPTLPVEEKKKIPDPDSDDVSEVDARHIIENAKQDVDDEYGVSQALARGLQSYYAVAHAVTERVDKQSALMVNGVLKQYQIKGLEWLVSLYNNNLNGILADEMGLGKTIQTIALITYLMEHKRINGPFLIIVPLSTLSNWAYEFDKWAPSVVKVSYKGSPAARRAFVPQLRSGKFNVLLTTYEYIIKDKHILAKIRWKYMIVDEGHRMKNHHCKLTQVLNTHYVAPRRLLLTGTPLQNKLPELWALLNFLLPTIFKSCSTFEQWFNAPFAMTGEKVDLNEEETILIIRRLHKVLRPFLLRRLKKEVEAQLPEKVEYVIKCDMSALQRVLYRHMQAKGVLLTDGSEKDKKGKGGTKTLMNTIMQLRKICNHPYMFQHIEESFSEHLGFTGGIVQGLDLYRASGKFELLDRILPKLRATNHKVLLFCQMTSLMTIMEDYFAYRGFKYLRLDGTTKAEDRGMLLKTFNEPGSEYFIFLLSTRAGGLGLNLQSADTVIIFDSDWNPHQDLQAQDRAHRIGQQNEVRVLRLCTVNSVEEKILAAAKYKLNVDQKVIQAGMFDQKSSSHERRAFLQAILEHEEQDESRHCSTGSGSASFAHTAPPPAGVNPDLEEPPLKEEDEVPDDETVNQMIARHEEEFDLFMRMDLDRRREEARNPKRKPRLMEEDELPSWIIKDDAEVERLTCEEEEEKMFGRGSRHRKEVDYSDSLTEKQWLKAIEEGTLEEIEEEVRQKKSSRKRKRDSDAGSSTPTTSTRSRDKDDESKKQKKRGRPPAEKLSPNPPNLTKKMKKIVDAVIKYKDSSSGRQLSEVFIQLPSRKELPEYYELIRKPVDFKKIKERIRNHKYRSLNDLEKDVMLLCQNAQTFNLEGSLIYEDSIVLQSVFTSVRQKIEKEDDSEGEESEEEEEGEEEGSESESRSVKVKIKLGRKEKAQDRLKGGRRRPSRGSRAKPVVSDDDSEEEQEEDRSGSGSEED
UniProt O94768, sequence (O94768 whole entry, looked up): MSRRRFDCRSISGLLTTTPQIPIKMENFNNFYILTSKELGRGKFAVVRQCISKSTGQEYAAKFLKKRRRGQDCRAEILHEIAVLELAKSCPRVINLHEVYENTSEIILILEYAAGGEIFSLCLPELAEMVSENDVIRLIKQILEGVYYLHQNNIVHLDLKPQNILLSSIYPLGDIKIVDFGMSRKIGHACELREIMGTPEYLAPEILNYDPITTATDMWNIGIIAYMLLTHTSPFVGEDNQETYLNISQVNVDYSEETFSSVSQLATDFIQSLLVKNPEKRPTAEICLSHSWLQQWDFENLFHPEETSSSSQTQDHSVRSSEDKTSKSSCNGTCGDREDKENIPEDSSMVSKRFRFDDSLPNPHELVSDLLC
UniProt Q9H4I9, sequence (Q9H4I9 whole entry, looked up): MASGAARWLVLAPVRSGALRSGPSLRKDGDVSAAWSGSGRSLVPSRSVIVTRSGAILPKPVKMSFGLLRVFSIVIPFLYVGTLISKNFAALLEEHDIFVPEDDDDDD

| Target | log2 fold change [1] | log2 fold change (filanesib) | log2 fold change (zotarolimus) | log2 fold change (idasanutlin) | log2 fold change (alisertib) | log2 fold change [2] | log2 fold change (gefitinib) | log2 fold change [3] | log2 fold change (lapatinib) | log2 fold change (pictilisib) | log2 fold change [4] | log2 fold change (crizotinib) | log2 fold change [5] | log2 fold change [6] | log2 fold change (duvelisib) | log2 fold change (gandotinib) | log2 fold change [7] | log2 fold change (doramapimod) | log2 fold change (ispinesib) | log2 fold change (tozasertib) |
| --- | --- | --- | --- | --- | --- | --- | --- | --- | --- | --- | --- | --- | --- | --- | --- | --- | --- | --- | --- | --- |
| SRSF9 (UniProt Q13242) | -0.088 | 0.378 | -0.026 | 0.297 | -0.118 | -0.09 | -0.068 | -0.128 | 0.155 | -0.036 | -0.11 | 0.058 | -0.539 | 0.389 | -0.142 | 0.4 | -0.048 | 0.26 | -0.255 | – |
| TIMM13 (UniProt Q9Y5L4) | 0.206 | -0.091 | 0.042 | -0.043 | -0.006 | -0.3 (active) | -0.002 | -0.01 | 0.027 | -0.056 | -0.047 | 0.051 | 0.151 | -0.115 | 0.079 | -0.002 | 0.006 | 0.039 | 0.12 | 0.038 |
| SMARCA4 (UniProt P51532) | -0.101 | 0.124 | 0.09 | 0.15 | -0.086 | 0.273 | – | -0.038 | -0.544 (active) | 0.025 | 0.216 | 0.01 | 0.036 | 0.188 | 0.065 | 0.042 | -0.064 | 0.085 | -0.248 | – |
| TIMM29 (UniProt Q9BSF4) | -0.141 | 0.041 | -0.058 | -0.096 | 0.01 | 0.021 | 0.039 | 0.073 | 0.014 | 0.051 | 0.044 | 0.08 | 0.065 | -0.033 | -0.015 | -0.014 | 0.02 | 0.185 | 0.033 | 0.012 |
| SMPD4 isoform 4 (UniProt Q9NXE4) | 0.051 | -0.223 | 0.011 | -0.049 | 0.145 | -0.109 | 0.02 | -0.043 | -0.013 | -0.034 | -0.026 | -0.215 | 0.005 | 0.01 | 0.091 | -0.133 | 0.025 | 0.002 | -0.255 | -0.086 |
| TFR2 (UniProt Q9UP52) | -0.066 | 0.011 | -0.06 | 0.035 | -0.04 | 0.011 | -0.035 | 0.041 | -0.011 | 0.05 | 0.068 | -0.182 | -0.001 | -0.016 | 0.032 | 0.03 | -0.038 | -0.019 | -0.097 | -0.023 |
| SRXN1 (UniProt Q9BYN0) | 0.406 | 0.076 | 0.022 | -0.028 | 0.098 | -0.036 | 0.012 | 0.001 | 0.151 | -0.562 (active) | 0.009 | -0.295 | 0.09 | -0.091 | – | 0.01 | – | 0.076 | -0.16 | -0.086 |
| ST3GAL2 (UniProt Q16842) | 0.087 | 0.124 | 0.092 | 0.075 | -0.134 | 0.1 | 0.187 | -0.043 | 0.17 | 0.102 | 0.096 | -0.288 | -0.017 | 0.006 | 0.035 | 0.127 | 0.033 | 0 | -0.096 | 0.024 |
| TM7SF3 (UniProt Q9NS93) | -0.002 | -0.218 | -0.042 | -0.015 | -0.217 | 0.101 | -0.066 | 0.248 | 0.014 | – | -0.01 | -0.432 (active) | – | -0.216 | 0.007 | – | -0.003 | 0.052 | -0.343 (active) | -0.054 |
| TBK1 (UniProt Q9UHD2) | -0.06 | 0.05 | -0.037 | 0.046 | 0.064 | 0.087 | -0.098 | 0.08 | -0.018 | 0.009 | -0.027 | 0.489 (active) | -0.021 | 0.043 | 0.082 | 0.237 | 0.175 | 0.013 | -0.18 | 0.129 |
| SYNE1 (UniProt Q8NF91) | 0.316 | -0.079 | 0.019 | -0.029 | 0.002 | – | 0.049 | 0.084 | – | 0.187 | 0.096 | -0.132 | -0.041 | 0.104 | 0.103 | 0.109 | -0.04 | 0.061 | -0.159 | -0.187 |
| SNX15 (UniProt Q9NRS6) | -0.166 | 0.151 | -0.034 | 0.108 | -0.027 | 0.019 | 0.126 | 0.032 | -0.139 | 0.018 | 0.064 | 0.002 | – | 0.153 | -0.012 | -0.061 | -0.043 | 0.136 | -0.132 | 0.063 |
| SMDT1 (UniProt Q9H4I9) | -0.053 | -0.39 (active) | -0.014 | -0.087 | -0.058 | – | – | 0.014 | – | 0.095 | 0.144 | 0.042 | 0.017 | -0.035 | 0.026 | -0.23 | 0 | 0.054 | – | -0.014 |
| SLC29A3 (UniProt Q9BZD2) | 0.009 | -0.258 | -0.015 | -0.113 | 0 | -0.08 | -0.08 | 0.019 | -0.118 | – | 0.014 | -0.559 (active) | -0.098 | 0.078 | 0.069 | – | 0.055 | 0.015 | -1.02 (active) | 0.097 |
| SNX12 isoform 1 (UniProt Q9UMY4) | -0.029 | -0.027 | -0.007 | 0.039 | 0.005 | -0.008 | 0.035 | 0.09 | -0.006 | -0.002 | 0.004 | -0.055 | 0.081 | 0.007 | -0.162 | -0.204 | 0.044 | -0.036 | -0.097 | 0.021 |
| SPIN4 (UniProt Q56A73) | -1.43 (active) | – | – | – | – | – | – | – | – | – | – | 0.108 | – | – | – | – | – | -0.213 | – | – |
| SRCAP (UniProt Q6ZRS2) | -0.083 | 0.097 | -0.02 | – | -0.091 | -0.067 | 0.198 | 0.062 | 0.049 | 0.015 | -0.015 | -0.276 | – | -0.111 | 0.039 | -0.069 | -0.035 | 0.051 | 0 | 0.064 |
| STK17B (UniProt O94768) | 0.01 | – | – | – | – | – | – | – | – | – | – | -0.227 | – | – | – | – | – | -0.085 | – | – |
